Experimental data taken from PubChem BioAssay (Tox21).
Records with an inconclusive call do not appear. The source made the active and inactive calls. Unless noted, calls come from the whole dose curve; as a rule, active = well fitted curve in the direction sought with a large enough effect; inconclusive = small, poorly fitted or top-dose-only effect, or another doubt; inactive = no such curve, though single readings can be large; an effect the other way counts as inactive or inconclusive. Residues, ends and D or L forms follow the SMILES beside them.

Assay: qHTS assay to identify small molecule phospholipidosis (PLD) inducers (AID 1259344)
Details: HepG2 phospholipidosis, LipidTOX Red imaging, 24 h; series mostly up to 38.3 µM; PLD induction: at the top concentration
In short: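 Fluorescent phospholipid staining (LipidTOX Red) measured by automated microscopy in fixed HepG2 cells after 24 h treatment; nuclei counterstained with Hoechst 33342; amiodarone as reference inducer.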
% is set by controls: 0 for no effect and ±100 for the full control effect.

SMILES	PLD induction	Potency
N[C@@H](Cc1cnc[nH]1)C(=O)O	-0.695% (inactive)	
CC(=O)OCC(=O)[C@@]1(O)CC[C@H]2[C@@H]3CCC4=CC(=O)CC[C@]4(C)C3=CC[C@@]21C	-0.152% (inactive)	
Cc1cnc(C(=O)O)c[n+]1[O-]		inactive
CC(C)COC(=O)OCN1C(=O)CN(CCN2CC(=O)N(COC(=O)OCC(C)C)C(=O)C2)CC1=O	-0.0088% (inactive)	
CC12CCC(C1)C(C)(C)C2=O (centres undefined)	-0.681% (inactive)	
O=C1CCC(c2ccc(-n3ccnc3)cc2)=NN1	-0.849% (inactive)	
CC(C)=CCC/C(C)=C/CC/C(C)=C/CC/C=C(\C)CC/C=C(\C)CCC=C(C)C		inactive
CC[C@H]1OC(=O)[C@H](C)C(=O)[C@H](C)[C@@H](O[C@@H]2O[C@H](C)C[C@H](N(C)C)[C@H]2O)[C@](C)(OC)C[C@@H](C)C(=O)[C@H](C)[C@H]2N(CCCCn3cnc(-c4cccnc4)c3)C(=O)O[C@]12C		inactive
CC(C)(S)C(=O)N[C@@H](CS)C(=O)O		inactive
C[S+](C)CCC(N)C(=O)O (centres undefined)	0.427% (inactive)	
O=C(O)CCCC/C=C(\c1ccccc1)c1cccnc1	-0.122% (inactive)	
c1ccc(-n2cnnn2)cc1	-0.359% (inactive)	
CC(C)C[C@H](NC(=O)[C@@H](COC(C)(C)C)NC(=O)[C@H](Cc1ccc(O)cc1)NC(=O)[C@H](CO)NC(=O)[C@H](Cc1c[nH]c2ccccc12)NC(=O)[C@H](Cc1cnc[nH]1)NC(=O)[C@@H]1CCC(=O)N1)C(=O)N[C@@H](CCCN=C(N)N)C(=O)N1CCC[C@H]1C(=O)NNC(N)=O		inactive
C[C@H](Cc1ccc(O)c(O)c1)[C@@H](C)Cc1ccc(O)c(O)c1	-1.08% (inactive)	
CN1C(C(=O)Nc2ccccn2)C(=O)c2sc(Cl)cc2S1(=O)=O (centres undefined)	-1.17% (inactive)	
CCC(NC(C)C)C(O)c1ccc(O)c(O)c1 (centres undefined)	-0.344% (inactive)	
CCOC(=O)COc1ccc2c(=O)cc(-c3ccccc3)oc2c1		inactive
Nc1ccc(N)c([N+](=O)[O-])c1	-6.91% [at 78.4 µM] (inactive)	

SMILES	PLD induction	Potency
CCN(CC)CCNC(=O)c1ccc(NS(C)(=O)=O)cc1	-0.241% [at 7.66 µM] (inactive)	
O=C1c2c(O)cccc2[C@H]([C@@H]2O[C@H](CO)[C@@H](O)[C@H](O)[C@H]2O)c2cc(CO)cc(O)c21		inactive
CC[C@@H](C(=O)[C@@H](C)[C@@H](O)[C@H](C)CCc1ccc(C)c(O)c1C(=O)O)[C@H]1O[C@](CC)([C@H]2CC[C@](O)(CC)[C@H](C)O2)C[C@@H]1C	-2.45% (inactive)	
CC12CCC(C[N+](C)(CCC[N+](C)(C)C)C1)C2(C)C (centres undefined)	-0.0087% (inactive)	
COc1cc2c(cc1O)CCN[C@]21CS[C@@H]2c3c(OC(C)=O)c(C)c4c(c3[C@H](COC1=O)N1[C@@H]2[C@H]2c3c(cc(C)c(OC)c3O)C[C@@H]([C@@H]1O)N2C)OCO4		inactive
COc1c(O)cc2c(c1O)[C@@H]1O[C@H](CO)[C@@H](O)[C@H](O)[C@H]1OC2=O	-0.409% [at 15.5 µM] (inactive)	
CC(=O)OCC1=C(C(=O)O)N2C(=O)[C@@H](NC(=O)Cc3ccccc3)[C@H]2SC1	-0.556% (inactive)	
C=CC1=C(C(=O)O)N2C(=O)[C@@H](NC(=O)/C(=N/OCC(=O)O)c3csc(N)n3)[C@H]2SC1 (stereo in doubt)	-0.167% [at 15.5 µM] (inactive)	
CC(C)[C@H](NC(=O)[C@H](CC(=O)O)NC(=O)[C@H](CCCCN)NC(=O)[C@@H](N)CCCN=C(N)N)C(=O)N[C@@H](Cc1ccc(O)cc1)C(=O)O (H-RKDVY-OH)	-0.269% (inactive)	
CC(C)(O/N=C(\C(=O)N[C@@H]1C(=O)N2C(C(=O)[O-])=C(C[n+]3ccccc3)CS[C@H]12)c1csc(N)n1)C(=O)O	-0.632% [at 15.5 µM] (inactive)	
NC(=O)C1c2ccccc2CCc2ccccc21	-0.486% (inactive)	
CSCCC(N)C(=O)O (centres undefined)	-0.419% (inactive)	
CC(C)NCC1CCc2cc(CO)c([N+](=O)[O-])cc2N1 (centres undefined)	0.619% [at 15.5 µM] (inactive)	
CCCCCCCCCC(=O)NO		inactive
CC(C)(Oc1ccc(C2CCCc3ccccc32)cc1)C(=O)O (centres undefined)	-0.653% (inactive)	
COc1cc2c(c(OC)c1OC)-c1c(cc3c(c1OC)OCO3)C[C@@H](C)[C@](C)(O)C2		inactive
CC/C=C\C/C=C\C/C=C\C/C=C\C/C=C\CCCC(=O)O	-0.22% (inactive)	

Assay: qHTS assay to identify small molecule HDAC inhibitors (AID 1259364; active = well fitted curve in the direction sought with a large enough effect in the repeat runs; an effect the other way counts as inactive or inconclusive; note: top concentration of the series differs between compounds; nearly all actives have a fitted effect of over 45% in size)
Details: HCT-116 HDAC-Glo I/II luminescence, 2 h; series mostly up to 92.4 µM; activity change, negative = inhibition: at the top concentration
In short: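 Homogeneous cell-based luminescent assay of endogenous class I/II HDAC activity; HCT-116 cells, 2 h compound exposure, 30 min HDAC-Glo development at RT.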

SMILES	activity change, negative = inhibition	Potency
COc1ccc2ccccc2c1	-1.32% (inactive)	
CCCCCCCC1CCC(=O)O1 (centres undefined)	-10.1% (inactive)	
Nc1ccc(N)c([N+](=O)[O-])c1	-1.74% (inactive)	
CC(=O)N(C)C		inactive

Assay: qHTS assay to identify small molecule agonists of the sonic hedgehog signaling (Shh) pathway (AID 1259368; calls by dose curve;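 note: NIH/3T3-derived 3T3Gli1-Luc cells carrying a stable Gli1-driven firefly luciferase reporter; nearly all actives have a fitted effect of over 15% in size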)
Details: NIH/3T3 Gli1-Luc reporter, luciferase, 24 h; series mostly up to 92.4 µM; activity change: at the top concentration
In short: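 Steps: seed 3T3 Gli1-Luc cells, incubate 4 hr at 37 C, pin-transfer compounds in DMSO alongside a positive control, incubate 24 hr, add luciferase detection reagent, wait 30 min at room temperature, read luminescence.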

SMILES	activity change
CS(=O)(=O)c1ccc([C@@H](CC2CCCC2)C(=O)Nc2cnccn2)cc1Cl	-1.88% (inactive)
COc1ccc2ccccc2c1	0.397% (inactive)
CCCCCCCC1CCC(=O)O1 (centres undefined)	2.37% (inactive)
Nc1ccc(N)c([N+](=O)[O-])c1	-5.06% (inactive)
O=C1Cc2ccccc2C1	0.578% (inactive)
